# Inconclusive results are not listed. Some compounds were tested as several samples or in several runs, with calls that do not always agree. Activity calls are given as the source filed them. The calls were made as follows, unless noted: active = hit-call score of the fitted dose curve at least 0.9, where 1 is the maximum; inactive = score below 0.9.
# Key:
# [1] = read-out: Monocyte Chemoattractant Protein-1 (MCP1), CCL2 (gene 6347); assay: BSK_SAg_MCP1: BioMAP Diversity Plus: SAg Assay for Monocyte Chemoattractant Protein-1 (MCP1) Biomarker Activity (AID 2283090); settings: primary human HUVEC with PBMC; actives raise or lower the signal
# Outline: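 Values derive from bidirectional fitting of ELISA-measured MCP1 against DMSO controls. Readings were taken 24 h after dosing human vascular endothelial cells co-cultured with peripheral blood mononuclear cells under superantigen stimulation.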
# [2] = read-out: E-selectin (Homo sapiens) (UniProt P16581); assay: BSK_SAg_Eselectin: BioMAP Diversity Plus: SAg Assay for Eselectin Biomarker Activity (AID 2283091); settings: primary human HUVEC with PBMC; actives raise or lower the signal
# Outline: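 Human umbilical vein endothelial cells co-cultured with peripheral blood mononuclear cells, SAg system. E-selectin is measured by ELISA 24 h after dosing and fitted bidirectionally against DMSO. Cytotoxicity is checked by SRB staining of parallel cultures.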
# [3] = read-out: Monokine induced gamma interferon (MIG), CXCL9 (gene 4283); assay: BSK_SAg_MIG: BioMAP Diversity Plus: SAg Assay for Monokine induced gamma interferon (MIG) Biomarker Activity (AID 2283092); settings: primary human HUVEC with PBMC; actives raise or lower the signal
# Outline: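 Endothelial cells and PBMC were co-cultured, exposed to test chemicals, and sampled 24 h later. MIG was measured by ELISA, and responses were fitted in both directions relative to DMSO.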
# [4] = BSK_SAg_PBMCCytotoxicity: PBMC Cytotoxicity Assessment in the BioMAP Diversity Plus: SAg Assay (AID 2283093); settings: primary human HUVEC with PBMC;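 also: PBMC viability measured as Alamar Blue reduction fluorescence at 546/580 nm; fitted both ways against DMSO so a hit may be loss or gain of signal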;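 as to AC50: PBMC superantigen activated with SEB plus TSST-1 one hour after compound addition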
# Outline: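 Alamar Blue reduction (6 h, 546/580 nm) reports PBMC cytotoxicity after 90 h superantigen activation (SEB, TSST-1; 20 ng/mL final each) with 1 h compound pre-treatment. Gain or loss of signal fitted versus DMSO.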
# [5] = read-out: Interleukin-8 (IL8), CXCL8 (gene 3576); assay: BSK_SAg_IL8: BioMAP Diversity Plus: SAg Assay for Interleukin-8 (IL8) Biomarker Activity (AID 2283094); settings: primary human HUVEC with PBMC; actives raise or lower the signal
# Outline: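 ELISA readout of IL-8 from a superantigen-activated endothelial/PBMC primary human co-culture, taken 24 h post-dosing and fitted in both directions against DMSO; parallel SRB total-protein staining flags overt cytotoxicity.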
# [6] = BSK_SAg_Proliferation: Cell Proliferation Assessment in the BioMAP Diversity Plus: SAg Assay (AID 2283095); settings: primary human HUVEC with PBMC;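 also: relative cell number as total protein by SRB absorbance in sub-confluent culture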
# Outline: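 Relative cell number in the endothelial cell/PBMC co-culture was quantified at 96 h by SRB staining (0.1% SRB, 10% TCA fixation, read at 560 nm). Curves were fitted in both directions relative to DMSO baseline.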
# [7] = BSK_SAg_SRB: Viability Assessment in the BioMAP Diversity Plus: SAg Assay (AID 2283096); settings: primary human HUVEC with PBMC;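 also: cells read one day after compound addition; hits may be either gain or loss of signal compared with DMSO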
# Outline: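 This overt-cytotoxicity endpoint quantifies protein in human endothelial/PBMC co-cultures at 24 h using SRB absorbance (560 nm) after trichloroacetic acid fixation. Values reflect signal change from the DMSO negative control, fitted bidirectionally.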
# [8] = target: human CYP19A1, CYP19A1 (gene 1588) (UniProt P11511); assay: NVS_ADME_hCYP19A1: NovaScreen (NVS) CYP450-related Enzyme Activity (ADME) Assay for human CYP19A1 (AID 2283098; active = hit-call score of the fitted dose curve at least 0.9, where 1 is the maximum;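 as to AC50: potency for inhibitors seen as loss of fluorescent enzyme signal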)
# human CYP19A1, CYP19A1 (gene 1588), sequence (P11511 whole entry, looked up): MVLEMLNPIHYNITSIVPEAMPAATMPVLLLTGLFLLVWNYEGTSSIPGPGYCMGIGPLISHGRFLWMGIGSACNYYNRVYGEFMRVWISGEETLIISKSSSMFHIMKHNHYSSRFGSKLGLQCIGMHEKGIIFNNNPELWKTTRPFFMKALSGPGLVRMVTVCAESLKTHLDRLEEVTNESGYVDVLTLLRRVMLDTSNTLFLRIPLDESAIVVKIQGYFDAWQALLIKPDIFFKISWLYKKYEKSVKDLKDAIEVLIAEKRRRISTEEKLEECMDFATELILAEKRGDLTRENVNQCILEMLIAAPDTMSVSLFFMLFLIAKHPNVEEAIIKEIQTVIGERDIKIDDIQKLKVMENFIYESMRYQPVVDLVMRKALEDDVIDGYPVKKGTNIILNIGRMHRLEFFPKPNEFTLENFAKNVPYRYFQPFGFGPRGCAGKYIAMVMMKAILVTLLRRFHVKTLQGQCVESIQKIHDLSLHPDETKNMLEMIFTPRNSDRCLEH
# Outline: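 Compounds were first screened at 10 uM in duplicate against purified enzyme, with a fluorogenic substrate and fluorescence intensity detection after 0.5 h. Inhibition appears as reduced signal against acetonitrile control.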
# [9] = target: human CYP2C8, CYP2C8 (gene 1558) (UniProt P10632); assay: NVS_ADME_hCYP2C8: NovaScreen (NVS) CYP450-related Enzyme Activity (ADME) Assay for human CYP2C8 (AID 2283104)
# Outline: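 Fluorescence readout of substrate turnover by recombinant CYP2C8 after 0.5 h, baseline acetonitrile. Single-concentration duplicate screen at 10 uM preceded singleton concentration series (max 20 uM) for compounds passing the inhibition threshold.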
# [10] = target: Cytochrome P450 3A4 (Homo sapiens) (UniProt P08684); assay: NVS_ADME_hCYP3A4: NovaScreen (NVS) CYP450-related Enzyme Activity (ADME) Assay for human CYP3A4 (AID 2283110; active = hit-call score of the fitted dose curve at least 0.9, where 1 is the maximum)
# Cytochrome P450 3A4 (Homo sapiens), sequence (P08684 whole entry, looked up): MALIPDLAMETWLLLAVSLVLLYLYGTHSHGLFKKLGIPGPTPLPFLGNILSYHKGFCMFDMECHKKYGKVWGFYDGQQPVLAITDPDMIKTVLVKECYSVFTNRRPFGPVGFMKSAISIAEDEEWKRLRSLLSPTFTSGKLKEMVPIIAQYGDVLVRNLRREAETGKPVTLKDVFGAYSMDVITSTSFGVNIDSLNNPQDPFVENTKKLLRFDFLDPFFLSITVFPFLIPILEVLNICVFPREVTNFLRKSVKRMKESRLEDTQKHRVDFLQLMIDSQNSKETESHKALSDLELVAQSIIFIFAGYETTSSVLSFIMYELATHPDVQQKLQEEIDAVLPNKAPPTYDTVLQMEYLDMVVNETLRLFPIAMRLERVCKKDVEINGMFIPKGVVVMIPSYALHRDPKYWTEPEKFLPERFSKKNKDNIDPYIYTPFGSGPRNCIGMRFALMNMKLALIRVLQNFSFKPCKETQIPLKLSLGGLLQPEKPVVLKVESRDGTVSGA
# Outline: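 Activity is derived from decreased fluorescence intensity relative to acetonitrile, measured 0.33 hour after dosing insect-cell-expressed CYP3A4 in a cell-free format. Screening used 10 uM in duplicate before concentration-response follow-up.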
# [11] = target: Cytochrome P450 2C19 (Homo sapiens) (UniProt P33261); assay: NVS_ADME_hCYP2C19: NovaScreen (NVS) CYP450-related Enzyme Activity (ADME) Assay for human CYP2C19 (AID 2283113; active = hit-call score of the fitted dose curve at least 0.9, where 1 is the maximum;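 as to AC50: potency for inhibition seen as loss of fluorescent signal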)
# Outline: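 Cell-free recombinant human CYP2C19 from insect cells, fluorescent substrate; activity read by fluorescence intensity 1 h after dosing. Primary screen in duplicate at 10 uM; actives retested in concentration series. Signal loss versus acetonitrile negative control.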
# [12] = target: human CYP2A6, CYP2A6 (gene 1548) (UniProt P11509); assay: NVS_ADME_hCYP2A6: NovaScreen (NVS) CYP450-related Enzyme Activity (ADME) Assay for human CYP2A6 (AID 2283099; active = hit-call score of the fitted dose curve at least 0.9, where 1 is the maximum)
# human CYP2A6, CYP2A6 (gene 1548), sequence (P11509 whole entry, looked up): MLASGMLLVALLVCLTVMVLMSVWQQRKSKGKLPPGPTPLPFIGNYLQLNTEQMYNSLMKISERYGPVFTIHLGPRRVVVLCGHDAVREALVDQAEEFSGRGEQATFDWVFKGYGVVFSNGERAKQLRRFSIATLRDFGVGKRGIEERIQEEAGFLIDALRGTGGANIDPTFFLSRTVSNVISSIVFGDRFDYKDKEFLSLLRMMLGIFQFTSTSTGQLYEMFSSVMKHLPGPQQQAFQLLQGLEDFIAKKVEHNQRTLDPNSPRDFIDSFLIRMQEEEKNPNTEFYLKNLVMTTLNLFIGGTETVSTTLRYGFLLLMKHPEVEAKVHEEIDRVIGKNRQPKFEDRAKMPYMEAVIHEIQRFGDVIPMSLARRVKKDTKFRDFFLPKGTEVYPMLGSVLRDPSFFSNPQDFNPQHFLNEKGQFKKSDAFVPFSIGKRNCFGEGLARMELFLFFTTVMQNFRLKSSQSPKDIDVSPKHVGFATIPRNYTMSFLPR
# Outline: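 Recombinant human CYP2A6 expressed in insect cells, cell-free; fluorogenic substrate turnover read by fluorescence intensity 0.5 h after dosing. Primary screen 10 uM in duplicate, then concentration-response up to 20 uM; acetonitrile as negative control.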
# [13] = target: human CYP1A2, CYP1A2 (gene 1544) (UniProt P05177); assay: NVS_ADME_hCYP1A2: NovaScreen (NVS) CYP450-related Enzyme Activity (ADME) Assay for human CYP1A2 (AID 2283102; active = hit-call score of the fitted dose curve at least 0.9, where 1 is the maximum;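 also: potency for inhibition since loss of fluorescence marks reduced CYP1A2 activity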)
# human CYP1A2, CYP1A2 (gene 1544), sequence (P05177 whole entry, looked up): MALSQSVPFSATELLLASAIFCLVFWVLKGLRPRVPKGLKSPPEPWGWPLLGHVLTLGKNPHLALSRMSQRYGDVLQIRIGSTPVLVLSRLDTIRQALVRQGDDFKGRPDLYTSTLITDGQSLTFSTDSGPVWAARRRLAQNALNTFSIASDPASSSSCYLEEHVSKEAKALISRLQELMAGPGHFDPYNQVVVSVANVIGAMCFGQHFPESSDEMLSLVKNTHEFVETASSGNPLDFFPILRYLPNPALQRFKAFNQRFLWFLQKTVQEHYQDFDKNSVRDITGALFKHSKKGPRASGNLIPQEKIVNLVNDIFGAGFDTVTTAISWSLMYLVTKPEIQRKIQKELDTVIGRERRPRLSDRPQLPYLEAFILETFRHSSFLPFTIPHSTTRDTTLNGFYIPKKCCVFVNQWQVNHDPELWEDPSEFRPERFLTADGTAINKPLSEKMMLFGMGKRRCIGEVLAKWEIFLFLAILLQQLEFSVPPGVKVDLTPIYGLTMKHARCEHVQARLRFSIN
# Outline: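 Recombinant human CYP1A2 from insect cells, cell-free, fluorogenic substrate; read 0.5 h after dosing with loss of fluorescence signal indicating inhibition. Primary screen in duplicate at 10 uM, acetonitrile as negative control.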
# [14] = target: human CYP1A1, CYP1A1 (gene 1543) (UniProt P04798); assay: NVS_ADME_hCYP1A1: NovaScreen (NVS) CYP450-related Enzyme Activity (ADME) Assay for human CYP1A1 (AID 2283100; active = hit-call score of the fitted dose curve at least 0.9, where 1 is the maximum)
# human CYP1A1, CYP1A1 (gene 1543), sequence (P04798 whole entry, looked up): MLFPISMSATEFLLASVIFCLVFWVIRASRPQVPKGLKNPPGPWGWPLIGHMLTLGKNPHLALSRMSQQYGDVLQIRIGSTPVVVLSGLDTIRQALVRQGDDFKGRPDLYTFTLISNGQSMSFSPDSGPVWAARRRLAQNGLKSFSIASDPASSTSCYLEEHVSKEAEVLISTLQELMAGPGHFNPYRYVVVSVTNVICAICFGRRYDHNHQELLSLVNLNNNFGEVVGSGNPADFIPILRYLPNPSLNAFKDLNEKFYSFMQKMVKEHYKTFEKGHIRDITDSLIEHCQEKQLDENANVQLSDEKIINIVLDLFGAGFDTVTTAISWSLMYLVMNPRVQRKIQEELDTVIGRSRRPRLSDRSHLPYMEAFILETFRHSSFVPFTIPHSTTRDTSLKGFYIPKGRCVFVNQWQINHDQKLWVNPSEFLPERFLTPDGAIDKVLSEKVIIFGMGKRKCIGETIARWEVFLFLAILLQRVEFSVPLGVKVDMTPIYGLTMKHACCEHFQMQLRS
# Outline: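 Recombinant CYP1A1 with a fluorogenic substrate, cell-free, read 1 h after dosing; acetonitrile as negative control. Single-concentration screen at 10 uM in duplicate, then concentration-response up to 20 uM for chemicals meeting ~30% inhibition threshold.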
# [15] = target: human CYP2B6, CYP2B6 (gene 1555) (UniProt P20813); assay: NVS_ADME_hCYP2B6: NovaScreen (NVS) CYP450-related Enzyme Activity (ADME) Assay for human CYP2B6 (AID 2283101; active = hit-call score of the fitted dose curve at least 0.9, where 1 is the maximum)
# human CYP2B6, CYP2B6 (gene 1555), sequence (P20813 whole entry, looked up): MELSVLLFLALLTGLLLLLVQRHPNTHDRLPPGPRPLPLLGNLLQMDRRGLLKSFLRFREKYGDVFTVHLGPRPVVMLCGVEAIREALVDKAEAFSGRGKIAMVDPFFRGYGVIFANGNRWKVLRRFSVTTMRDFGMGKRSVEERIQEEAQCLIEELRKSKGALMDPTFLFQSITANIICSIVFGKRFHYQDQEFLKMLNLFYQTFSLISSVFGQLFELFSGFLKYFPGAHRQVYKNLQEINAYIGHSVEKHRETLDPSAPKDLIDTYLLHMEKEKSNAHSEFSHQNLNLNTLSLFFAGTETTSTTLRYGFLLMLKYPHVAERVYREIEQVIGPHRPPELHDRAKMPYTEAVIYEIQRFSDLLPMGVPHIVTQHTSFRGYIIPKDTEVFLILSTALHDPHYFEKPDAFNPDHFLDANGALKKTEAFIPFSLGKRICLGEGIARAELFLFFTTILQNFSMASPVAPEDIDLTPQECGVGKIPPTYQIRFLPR
# Outline: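 Cell-free recombinant enzyme assay with a fluorogenic substrate; fluorescence intensity read 1 hour after dosing. Loss of signal relative to acetonitrile negative control indicates inhibition. Primary screen run in duplicate at 10 uM, actives then tested in concentration series.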
# [16] = target: human CYP2J2, CYP2J2 (gene 1573) (UniProt P51589); assay: NVS_ADME_hCYP2J2: NovaScreen (NVS) CYP450-related Enzyme Activity (ADME) Assay for human CYP2J2 (AID 2283106; active = hit-call score of the fitted dose curve at least 0.9, where 1 is the maximum)
# human CYP2J2, CYP2J2 (gene 1573), sequence (P51589 whole entry, looked up): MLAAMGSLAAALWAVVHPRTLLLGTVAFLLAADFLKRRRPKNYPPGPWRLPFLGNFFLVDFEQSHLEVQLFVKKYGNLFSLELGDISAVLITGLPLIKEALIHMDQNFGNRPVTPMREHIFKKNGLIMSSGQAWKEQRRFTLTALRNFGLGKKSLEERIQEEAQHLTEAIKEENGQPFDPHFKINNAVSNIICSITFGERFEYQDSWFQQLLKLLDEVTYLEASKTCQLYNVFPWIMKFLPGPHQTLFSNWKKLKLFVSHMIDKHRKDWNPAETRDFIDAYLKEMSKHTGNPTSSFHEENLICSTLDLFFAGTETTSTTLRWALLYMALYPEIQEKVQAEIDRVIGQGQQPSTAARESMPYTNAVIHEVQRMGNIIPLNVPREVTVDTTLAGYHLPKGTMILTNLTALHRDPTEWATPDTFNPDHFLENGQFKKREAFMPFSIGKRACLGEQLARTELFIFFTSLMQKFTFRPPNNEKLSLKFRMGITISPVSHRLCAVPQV
# Outline: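 Chemicals were first tested at 10 uM in duplicate, and hits meeting criteria such as 30% inhibition were run in singleton concentration series with a 20 uM top concentration. Enzyme activity of recombinant CYP2J2 was measured by fluorescence after 1 h, relative to acetonitrile.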
# [17] = target: human CYP2D6, CYP2D6 (gene 1565) (UniProt P10635); assay: NVS_ADME_hCYP2D6: NovaScreen (NVS) CYP450-related Enzyme Activity (ADME) Assay for human CYP2D6 (AID 2283107; active = hit-call score of the fitted dose curve at least 0.9, where 1 is the maximum)
# Outline: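 Cell-free assay using recombinant human CYP2D6 expressed in insect cells, with a fluorogenic substrate read after 1 h. Primary screen in duplicate at 10 uM; actives followed up in concentration series. Loss of signal fitted relative to acetonitrile.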
# [18] = target: human CYP2C9, CYP2C9 (gene 1559) (UniProt P11712); assay: NVS_ADME_hCYP2C9: NovaScreen (NVS) CYP450-related Enzyme Activity (ADME) Assay for human CYP2C9 (AID 2283108; active = hit-call score of the fitted dose curve at least 0.9, where 1 is the maximum)
# human CYP2C9, CYP2C9 (gene 1559), sequence (P11712 whole entry, looked up): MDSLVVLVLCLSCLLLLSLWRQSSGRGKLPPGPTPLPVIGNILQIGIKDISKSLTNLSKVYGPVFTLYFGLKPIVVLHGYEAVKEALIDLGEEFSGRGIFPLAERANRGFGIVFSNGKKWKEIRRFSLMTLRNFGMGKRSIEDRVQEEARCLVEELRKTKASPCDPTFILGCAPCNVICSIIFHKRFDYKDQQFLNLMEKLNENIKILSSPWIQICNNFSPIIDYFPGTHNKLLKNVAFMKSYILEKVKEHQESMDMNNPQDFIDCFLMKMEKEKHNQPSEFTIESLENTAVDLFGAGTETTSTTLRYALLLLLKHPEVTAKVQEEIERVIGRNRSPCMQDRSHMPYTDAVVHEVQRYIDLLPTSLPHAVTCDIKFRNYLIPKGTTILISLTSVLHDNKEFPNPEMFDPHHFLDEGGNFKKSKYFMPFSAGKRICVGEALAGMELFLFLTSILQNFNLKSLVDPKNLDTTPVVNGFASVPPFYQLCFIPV
# Outline: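 Cell-free assay of recombinant human CYP2C9 produced in Sf9 cells, with enzyme activity read by fluorescence intensity 0.75 h after compound addition. Loss of signal versus an acetonitrile negative control indicates inhibition. Primary screen used 10 uM in duplicate; actives were retested in concentration series.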
# [19] = target: rat CYP2A1, Cyp2a1 (gene 24894) (UniProt P11711); assay: NVS_ADME_rCYP2A1: NovaScreen (NVS) CYP450-related Enzyme Activity (ADME) Assay for rat CYP2A1 (AID 2283114)
# Outline: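 Cell-free fluorescence enzyme-activity read on recombinant rat CYP2A1, taken 0.75 h post-dosing. Compounds were screened in duplicate at 10 uM, then hits tested in concentration series (max 20 uM); inhibition scored relative to acetonitrile baseline.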
# E-selectin (Homo sapiens), sequence (P16581 whole entry, looked up): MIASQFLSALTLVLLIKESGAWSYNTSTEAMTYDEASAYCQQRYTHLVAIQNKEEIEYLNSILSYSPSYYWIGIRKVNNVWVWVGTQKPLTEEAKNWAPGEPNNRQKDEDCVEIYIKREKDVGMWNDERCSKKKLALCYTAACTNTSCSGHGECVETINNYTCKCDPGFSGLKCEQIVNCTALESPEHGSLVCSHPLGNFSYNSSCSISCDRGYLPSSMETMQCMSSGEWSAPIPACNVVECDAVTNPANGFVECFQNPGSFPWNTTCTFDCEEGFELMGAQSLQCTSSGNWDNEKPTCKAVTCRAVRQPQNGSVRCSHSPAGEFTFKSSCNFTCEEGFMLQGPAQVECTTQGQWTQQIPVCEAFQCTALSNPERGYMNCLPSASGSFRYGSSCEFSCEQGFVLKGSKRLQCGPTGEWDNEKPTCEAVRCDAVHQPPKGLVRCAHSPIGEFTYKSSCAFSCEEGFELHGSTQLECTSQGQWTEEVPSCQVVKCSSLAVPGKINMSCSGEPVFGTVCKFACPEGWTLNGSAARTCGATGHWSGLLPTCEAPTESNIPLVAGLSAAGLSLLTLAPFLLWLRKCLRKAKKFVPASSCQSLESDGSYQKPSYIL
structure (smiles),measurement,setting,value
CCC(C)(C)C(=O)OC1=C(c2ccc(Cl)cc2Cl)C(=O)OC12CCCCC2,AC50,[1],16.7 µM (active)
same,AC50,[2],11.5 µM (active)
same,AC50,[3],21.3 µM (active)
same,AC50,[4],26.5 µM (active)
same,AC50,[5],4.73 µM (active)
same,AC50,[6],12.3 µM (active)
same,AC50,[7],32.8 µM (active)
CCC(C)Nc1c([N+](=O)[O-])cc(C(C)(C)C)cc1[N+](=O)[O-] (centres undefined),outcome,[1],inactive
same,AC50,[2],11.9 µM (active)
same,outcome,[3],inactive
same,AC50,[4],31.9 µM (active)
same,AC50,[5],20 µM (active)
same,AC50,[6],29.6 µM (active)
same,outcome,[7],inactive
COP(=O)(OC)OC=C(Cl)Cl,AC50,[1],17.5 µM (active)
same,AC50,[2],28.9 µM (active)
same,outcome,[3],inactive
same,outcome,[4],inactive
same,outcome,[5],inactive
same,AC50,[6],20 µM (active)
same,outcome,[7],inactive
same,outcome,[8],inactive
O=S(=O)(O)C(F)(F)C(F)(F)C(F)(F)C(F)(F)C(F)(F)C(F)(F)C(F)(F)C(F)(F)F,outcome,[1],inactive
same,AC50,[2],20 µM (active)
same,outcome,[2],inactive
same,outcome,[3],inactive
same,outcome,[4],inactive
same,outcome,[5],inactive
same,outcome,[6],inactive
same,outcome,[7],inactive
same,AC50,[8],5.35 µM (active)
same,outcome,[8],inactive
same,AC50,[9],4.04 µM (active)
same,outcome,[10],inactive
same,AC50,[11],5.18 µM (active) [middle of 5 runs]
COC(=O)c1ccccc1S(=O)(=O)NC(=O)N(C)c1nc(C)nc(OC)n1,outcome,[1],inactive
same,outcome,[2],inactive
same,outcome,[3],inactive
same,outcome,[4],inactive
same,outcome,[5],inactive
same,outcome,[6],inactive
same,outcome,[7],inactive
O=[N+]([O-])/N=C1\NCCN1Cc1ccc(Cl)nc1,outcome,[1],inactive
same,outcome,[2],inactive
same,outcome,[3],inactive
same,outcome,[4],inactive
same,outcome,[5],inactive
same,outcome,[6],inactive
same,outcome,[7],inactive
same,outcome,[8],inactive
Clc1ccccc1-c1nnc(-c2ccccc2Cl)nn1,outcome,[1],inactive
same,outcome,[2],inactive
same,outcome,[3],inactive
same,outcome,[4],inactive
same,outcome,[5],inactive
same,outcome,[6],inactive
same,outcome,[7],inactive
CCc1ccc(C(=O)NN(C(=O)c2cc(C)cc(C)c2)C(C)(C)C)cc1,outcome,[1],inactive
same,AC50,[2],9.03 µM (active)
same,outcome,[3],inactive
same,outcome,[4],inactive
same,AC50,[5],11.3 µM (active)
same,AC50,[6],17.7 µM (active)
same,outcome,[7],inactive
COc1cc(OC)nc(NC(=O)NS(=O)(=O)c2cc(NC=O)ccc2C(=O)N(C)C)n1,outcome,[1],inactive
same,outcome,[2],inactive
same,outcome,[3],inactive
same,outcome,[4],inactive
same,outcome,[5],inactive
same,outcome,[6],inactive
same,outcome,[7],inactive
N#Cc1c(Cl)c(Cl)c(Cl)c(C#N)c1Cl,AC50,[1],1.68 µM (active)
same,AC50,[2],0.959 µM (active)
same,AC50,[3],1.83 µM (active)
same,AC50,[4],1.4 µM (active)
same,AC50,[5],1.74 µM (active)
same,AC50,[6],0.197 µM (active)
same,AC50,[7],2.27 µM (active)
same,AC50,[8],0.192 µM (active)
same,outcome,[12],inactive
same,AC50,[13],0.406 µM (active)
same,AC50,[9],0.213 µM (active)
same,AC50,[10],0.302 µM (active)
same,outcome,[11],inactive
CCS(=O)(=O)c1cccnc1S(=O)(=O)NC(=O)Nc1nc(OC)cc(OC)n1,outcome,[1],inactive
same,outcome,[2],inactive
same,outcome,[3],inactive
same,outcome,[4],inactive
same,outcome,[5],inactive
same,outcome,[6],inactive
same,outcome,[7],inactive
COc1nn(CSP(=S)(OC)OC)c(=O)s1,outcome,[1],inactive
same,outcome,[2],inactive
same,outcome,[3],inactive
same,outcome,[4],inactive
same,outcome,[5],inactive
same,outcome,[6],inactive
same,outcome,[7],inactive
same,AC50,[8],1.23 µM (active)
same,AC50,[12],6.42 µM (active)
same,AC50,[14],5.47 µM (active)
same,AC50,[15],0.35 µM (active)
same,AC50,[13],3.25 µM (active)
same,AC50,[16],2.06 µM (active)
same,AC50,[17],3.83 µM (active)
same,AC50,[18],2.88 µM (active)
same,AC50,[11],124 nM (active)
COP(=S)(OC)Oc1ccc([N+](=O)[O-])cc1,AC50,[1],14.5 µM (active)
same,AC50,[2],30.9 µM (active)
same,outcome,[3],inactive
same,AC50,[4],11.5 µM (active)
same,AC50,[5],20 µM (active)
same,AC50,[6],21.9 µM (active)
same,AC50,[7],21.7 µM (active)
same,outcome,[8],inactive
same,AC50,[12],2.85 µM (active)
same,AC50,[14],6.61 µM (active)
same,AC50,[15],0.547 µM (active)
same,AC50,[13],1.06 µM (active)
same,AC50,[16],2.25 µM (active)
same,AC50,[17],4.79 µM (active)
same,AC50,[18],4.05 µM (active)
same,AC50,[11],250 nM (active)
same,AC50,[19],7.12 µM (active)
